Experimental data reported in PubChem BioAssay.
Values without a mark were called inactive. The rule behind the calls is not given here.

target: Pantothenate synthetase (Mycobacterium tuberculosis (strain ATCC 25618 / H37Rv)) (UniProt P9WIL5); test: Recombinant Mtb pantothenate synthetase (PanC) inhibitors, coupled enzyme, confirmatory (AID 375); details: coupled enzyme assay; at 10 µM, stronger effect = higher value;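 note: 0% = full reaction with vehicle and 100% = no enzyme background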
Sequence (P9WIL5 whole entry, looked up): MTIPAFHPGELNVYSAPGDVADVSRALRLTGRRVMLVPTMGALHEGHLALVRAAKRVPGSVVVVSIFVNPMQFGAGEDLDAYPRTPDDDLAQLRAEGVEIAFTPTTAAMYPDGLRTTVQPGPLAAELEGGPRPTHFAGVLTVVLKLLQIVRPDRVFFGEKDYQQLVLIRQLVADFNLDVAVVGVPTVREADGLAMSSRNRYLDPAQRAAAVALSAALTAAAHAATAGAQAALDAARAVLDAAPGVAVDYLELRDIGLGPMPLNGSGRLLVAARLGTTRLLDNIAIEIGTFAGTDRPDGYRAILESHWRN

| Compound | inhibition [%] |
| --- | --- |
| CCc1nnc(SCc2cn3c(C)cc(C)nc3n2)n1N | 0 |
| CC(C)CN(CC(C)C)c1nc(N)c(C#N)c(CC#N)c1C#N | 0 |
| CC(C)N(C(=O)COC(=O)c1ccc(O)cc1)C(C)C | 1 |
| Cc1nc2sc(C(c3cccc(F)c3)N3CCC(C)CC3)c(O)n2n1 (stereo not given) | 0 |
| COc1ccc(OC)c(S(=O)(=O)NCCO)c1 | 1 |
| CN(c1ccccc1C(=O)N1CCN(c2cccc(Cl)c2)CC1)S(C)(=O)=O | 0 |
| CC12CN3CC(C)(CN(C1)C3c1ccc(Cl)cc1Cl)C2=O (stereo not given) | 0 |
| COCCNS(=O)(=O)c1cc(F)ccc1OC | 0 |
| Cc1cc(Cl)c(S(=O)(=O)Nc2ccc3c(c2)OCCO3)cc1OCC(N)=O | 0 |
| COCCn1nnnc1C(c1ccc(OC)cc1)N1CCN(c2ccccc2F)CC1 (stereo not given) | 0 |
| CC1(C)Cc2c(sc3c2c(=N)n(Cc2ccco2)c(=O)n3Cc2ccccc2)CO1 | 0 |
| CC1CCN(C(=S)c2ccccc2O)CC1 | 0 |
| CCn1c(=O)c(=O)[nH]c2cc(C(=O)N3CCN(c4ccccc4F)CC3)ccc21 | 4 |
| COc1ccc(C(CC(=O)O)NC(=O)c2ccccc2)cc1OC (stereo not given) | 0 |
| CCOC(=O)c1cnc(-n2nc(C)cc2C)nc1Nc1cccc(C(C)=O)c1 | 0 |
| CCOC(=O)N1CCC(NC(=O)c2ccc3c(c2)N(C)CCS3)CC1 | 6 |
| CC(Oc1ccc(Cl)cc1Cl)C(=O)Nc1ncccn1 (stereo not given) | 0 |
| CCC(=O)Nc1cc(Cl)ccc1N1CCN(C(=O)CC)CC1 | 0 |
| CC1N=C2c3ccccc3N=C(SCc3cc(=O)n4cc(Cl)ccc4n3)N2C1=O (stereo not given) | 2 |
| Cc1ccc(C(=O)N2CCCC(c3nc4c(nnn4Cc4ccccc4)c(=O)[nH]3)C2)cc1 (stereo not given) | 1 |

| Compound | inhibition [%] |
| --- | --- |
| COc1ccc2c(c1)c(CC(=O)O)c(C)n2C(=O)c1ccc(Cl)cc1 | 5 |
| Cc1c(C(=O)NCc2ccccc2)oc2c1C(=O)CCC2 | 0 |
| Cc1ccccc1-n1c(Cn2c(=O)sc3ccccc32)nnc1SCC(=O)N1CCCC1 | 8 |
| CCOc1cc(NC(=O)c2ccco2)c(OCC)cc1NC(=O)CCC(=O)NCc1cccnc1 | 3 |
| CC(=O)SCC(=O)N=c1sc2cc(F)ccc2n1C | 0 |
| CC(C)=CC(=O)Nc1ccc(Br)cc1 | 0 |
| Cn1c(=O)c2c(nc(N3CCCCC3)n2CCSc2nc3ccccc3o2)n(C)c1=O | 8 |
| CCOC(=O)c1cc(-c2nnc(-c3ccc(Oc4ccccc4)cc3)o2)c(C)nc1C | 0 |
| CCCCc1nccn1CCn1ccnc1CCCC | 0 |
| CCN1CCN(c2nc3c(c(=O)[nH]c(=O)n3C)n2CCSc2nc3ccccc3s2)CC1 | 3 |
| Cc1[nH]c(=O)[nH]c(=O)c1S(=O)(=O)N(C)Cc1ccccc1 | 0 |
| O=C(Nc1ccccc1)N1CCC(c2ccccc2)C1 (stereo not given) | 6 |
| C#CCNc1c(C)c(C)nc2ncnn12 | 4 |
| COc1ccc(NC(=O)CCc2nc(-c3ccccc3F)no2)cc1 | 0 |
| COc1ccc(C2/C(=C(/O)c3ccc(OC(C)C)cc3)C(=O)C(=O)N2CCCN2CCOCC2)cc1 (stereo not given) | 0 |
| COc1cccc(-c2nc3n(n2)C(c2cccs2)C(C(=O)Nc2cccnc2)=C(C)N3)c1 (stereo not given) | 0 |
| COc1ccc(C)cc1S(=O)(=O)N(C)CC(=O)Nc1ccc2c(c1)OCO2 | 0 |
| CC1=C(C(=O)OC(C)C)C(c2ccccn2)n2ncnc2N1 (stereo not given) | 0 |
| Cc1nc2ncnn2c(Nc2ccc3c(c2)OCCO3)c1C | 3 |
| NS(=O)(=O)c1ccc(NC(=O)N[C@@H](Cc2ccccc2)C(=O)O)cc1 | 0 |
